Data taken from PubChem BioAssay AID1159580 (chemical genetic matrix, 2015).
The campaign covered roughly 5,500 compounds. About 2,000 (36%) were called active. Not shown: some 18% with an inconclusive outcome. Rule as the data show it: active = normalized growth mostly below about 0.91 (no sharp cut-off); inconclusive = no clear call, values can overlap the other calls; inactive = mostly above about 0.92. The list shows a part of the results.

Assay: chemical genetic growth profiling, strain panel (AID 1159580);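 also: tested at 20 µM; growth read once vehicle control cultures reached saturation at 30 °C; 1 = growth at the plate median or of vehicle wells; lower values mean less growth of the strain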
Conditions: S. cerevisiae deletion strains, growth OD
[1] = locus YAR019C, strain CDC15, stronger effect = lower value
[2] = locus YBL105C, strain PKC1, stronger effect = lower value
[3] = locus YBR135W, strain CKS1, stronger effect = lower value
[4] = locus YBR136W, strain MEC1, stronger effect = lower value
[5] = locus YBR160W, strain CDC28, stronger effect = lower value
[6] = locus YDL017W, strain CDC7, stronger effect = lower value
[7] = locus YDL028C, strain MPS1, stronger effect = lower value
[8] = locus YDL101C, strain DUN1, stronger effect = lower value
[9] = locus YDL108W, strain KIN28, stronger effect = lower value
[10] = locus YDL132W, strain cdc53, stronger effect = lower value
[11] = locus YDL214C, strain PRR2, stronger effect = lower value
[12] = locus YDR052C, strain DBF4, stronger effect = lower value
[13] = locus YDR054C, strain cdc34, stronger effect = lower value
[14] = locus YDR226W, strain ADK1, stronger effect = lower value
[15] = locus YDR477W, strain SNF1, stronger effect = lower value
[16] = locus YER123W, strain YCK3, stronger effect = lower value
[17] = locus YER133W, strain GLC7, stronger effect = lower value
[18] = locus YFL009W, strain cdc4, stronger effect = lower value
[19] = locus YFL029C, strain CAK1, stronger effect = lower value
[20] = locus YFR003C, strain YPI1, stronger effect = lower value
[21] = locus YFR019W, strain FAB1, stronger effect = lower value
[22] = locus YFR028C, strain CDC14, stronger effect = lower value
[23] = locus YGR040W, strain KSS1, stronger effect = lower value
[24] = locus YGR052W, strain FMP48, stronger effect = lower value
[25] = locus YGR092W, strain DBF2, stronger effect = lower value
[26] = locus YHR030C, strain SLT2, stronger effect = lower value
[27] = locus YHR079C, strain IRE1, stronger effect = lower value
[28] = locus YHR082C, strain KSP1, stronger effect = lower value
[29] = locus YHR205W, strain SCH9, stronger effect = lower value
[30] = locus YIL147C, strain SLN1, stronger effect = lower value
[31] = locus YJL095W, strain BCK1, stronger effect = lower value
[32] = locus YJL128C, strain PBS2, stronger effect = lower value
[33] = locus YJL157C, strain FAR1, stronger effect = lower value
[34] = locus YJR016C, strain ILV3, stronger effect = lower value
[35] = locus YJR066W, strain TOR1 (second series), stronger effect = lower value
[36] = locus YJR066W, strain TOR1, stronger effect = lower value
[37] = locus YKL048C, strain ELM1, stronger effect = lower value
[38] = locus YKL067W, strain YNK1, stronger effect = lower value
[39] = locus YKL101W, strain HSL1, stronger effect = lower value
[40] = locus YKL193C, strain SDS22, stronger effect = lower value
[41] = locus YKL203C, strain TOR2, stronger effect = lower value
[42] = locus YLR113W, strain HOG1, stronger effect = lower value
[43] = locus YLR133W, strain CKI1, stronger effect = lower value
[44] = locus YLR403W, strain SFP1, stronger effect = lower value
[45] = locus YML070W, strain DAK1, stronger effect = lower value
[46] = locus YMR001C, strain CDC5, stronger effect = lower value
[47] = locus YMR205C, strain PFK2 (second series), stronger effect = lower value
[48] = locus YMR277W, strain FCP1, stronger effect = lower value
[49] = locus YNL006W, strain LST8, stronger effect = lower value
[50] = locus YNL020C, strain ARK1, stronger effect = lower value
[51] = locus YNL161W, strain CBK1, stronger effect = lower value
[52] = locus YNL183C, strain NPR1, stronger effect = lower value
[53] = locus YNL207W, strain RIO2, stronger effect = lower value
[54] = locus YNL222W, strain SSU72, stronger effect = lower value
[55] = locus YNL307C, strain MCK1 (second series), stronger effect = lower value
[56] = locus YOL078W, strain AVO1, stronger effect = lower value
[57] = locus YOL136C, strain PFK27, stronger effect = lower value
[58] = locus YOR061W, strain CKA2, stronger effect = lower value
[59] = locus YOR119C, strain RIO1, stronger effect = lower value
[60] = locus YOR231W, strain MKK1, stronger effect = lower value
[61] = locus YOR329C, strain SCD5, stronger effect = lower value
[62] = locus YPL031C, strain PHO85, stronger effect = lower value
[63] = locus YPL153C, strain RAD53, stronger effect = lower value
[64] = locus YPL204W, strain HRR25, stronger effect = lower value
[65] = locus YPL209C, strain IPL1, stronger effect = lower value
[66] = locus YPL256C, strain CLN2, stronger effect = lower value
[67] = locus YPR025C, strain CCL1, stronger effect = lower value
[68] = locus YPR106W, strain ISR1, stronger effect = lower value
[69] = locus YPR111W, strain DBF20, stronger effect = lower value
[70] = strain NNK1, stronger effect = lower value
[71] = strain TSCII, stronger effect = lower value

Measured: normalized growth

CC(C)(C)CN/C(C#N)=C(/C#N)NCc1cccc(Cl)c1
inactive: [1] 0.993 | [2] 0.991 | [3] 0.98 | [4] 0.991 | [5] 0.991 | [6] 0.994 | [7] 0.993 | [8] 0.982 | [9] 0.997 | [10] 0.987 | [11] 0.991 | [12] 0.996 | [13] 0.991 | [14] 0.973 | [15] 0.988 | [16] 0.947 | [17] 0.988 | [18] 0.988 | [19] 0.992 | [20] 0.991 | [21] 0.99 | [22] 0.983 | [23] 0.966 | [24] 0.947 | [25] 0.871 | [26] 0.977 | [27] 0.995 | [28] 1.01 | [29] 0.896 | [30] 1 | [31] 0.883 | [32] 0.95 | [33] 0.982 | [34] 0.987 | [35] 0.97 | [36] 1 | [37] 0.986 | [38] 0.977 | [39] 0.954 | [40] 0.984 | [41] 1.04 | [42] 0.915 | [43] 0.974 | [44] 0.941 | [45] 0.965 | [46] 0.995 | [47] 0.973 | [48] 0.992 | [49] 0.978 | [50] 0.974 | [51] 0.984 | [52] 0.945 | [53] 0.98 | [54] 0.984 | [55] 0.877 | [56] 0.981 | [57] 0.955 | [58] 1 | [59] 1.04 | [60] 0.931 | [61] 0.99 | [62] 0.99 | [63] 0.988 | [64] 0.967 | [65] 0.982 | [66] 1.08 | [67] 0.986 | [68] 0.989 | [69] 0.964 | [70] 0.987 | [71] 0.985

CCOc1ccc(/C=C(\C#N)c2cccc(Cl)c2)cc1
inactive: locus YAL013W, strain DEP1, stronger effect = lower value 0.992 | locus YBR229C, strain ROT2, stronger effect = lower value 0.995 | locus YCL061C, strain MRC1, stronger effect = lower value 1.01 | [8] 1.01 | locus YDR150W, strain NUM1, stronger effect = lower value 0.975 | locus YEL061C, strain CIN8, stronger effect = lower value 0.955 | locus YGR078C, strain PAC10, stronger effect = lower value 0.979 | [26] 0.694 | locus YHR087W, strain rtc3, stronger effect = lower value 0.97 | locus YJL187C, strain SWE1, stronger effect = lower value 1.01 | locus YJR043C, strain POL32, stronger effect = lower value 1 | locus YJR075W, strain HOC1, stronger effect = lower value 0.967 | locus YLR039C, strain RIC1, stronger effect = lower value 0.892 | locus YLR058C, strain SHM2 (second series), stronger effect = lower value 0.982 | locus YLR262C, strain YPT6, stronger effect = lower value 0.952 | locus YML094W, strain GIM5, stronger effect = lower value 0.927 | locus YMR219W, strain ESC1, stronger effect = lower value 0.99 | locus YMR263W, strain SAP30, stronger effect = lower value 0.987 | locus YNL153C, strain GIM3, stronger effect = lower value 1.01 | locus YNL298W, strain CLA4 (second series), stronger effect = lower value 0.936 | locus YNL322C, strain KRE1, stronger effect = lower value 0.975 | locus YNR030W, strain Alg12, stronger effect = lower value 0.928 | locus YPL055C, strain LGE1, stronger effect = lower value 0.95 | locus YPL241C, strain CIN2, stronger effect = lower value 0.933 | locus YPR135W, strain CTF4, stronger effect = lower value 0.987
active: locus YDL134C, strain PPH21, stronger effect = lower value 0.915 | locus YLR085C, strain ARP6, stronger effect = lower value 0.723 | locus YMR307W, strain GAS1, stronger effect = lower value 0.645

CS(=NC(=O)c1cccc(Cl)c1)c1ccc(OC(=O)c2ccc(Cl)cc2)cc1 (stereo not given)
inactive: [1] 0.969 | [2] 0.966 | [3] 0.97 | [4] 0.966 | [5] 0.967 | [6] 0.968 | [7] 0.964 | [8] 0.972 | [9] 0.964 | [10] 0.958 | [11] 0.958 | [12] 0.954 | [13] 0.967 | [14] 0.966 | [15] 0.972 | [16] 0.924 | [17] 0.95 | [18] 0.966 | [19] 0.966 | [20] 0.968 | [21] 0.943 | [22] 0.966 | [23] 0.96 | [24] 0.98 | [25] 0.981 | [26] 1.08 | [27] 1.1 | [28] 1.06 | [29] 1 | [30] 0.958 | [31] 0.946 | [32] 0.944 | [33] 0.949 | [34] 0.969 | [35] 0.983 | [36] 1.05 | [37] 0.945 | [38] 0.949 | [39] 0.935 | [40] 0.964 | [41] 1.02 | [42] 0.876 | [43] 0.952 | [44] 1 | [45] 0.94 | [46] 0.964 | [47] 0.934 | [48] 0.968 | [49] 0.979 | [50] 0.949 | [51] 0.971 | [52] 1.01 | [53] 0.964 | [54] 0.97 | [55] 0.982 | [56] 0.959 | [57] 0.936 | [58] 0.926 | [59] 1.01 | [60] 0.909 | [61] 0.969 | [62] 0.941 | [63] 0.968 | [64] 0.952 | [65] 0.974 | [66] 1.06 | [67] 0.968 | [68] 0.974 | [69] 0.975 | [70] 0.972 | [71] 0.965
